Laboratory results as given in PubChem BioAssay AID1508600 (Functional Genomics Laboratory (NCATS/FGL), 2020).
Hit rate of the full screen: of about 53,000 sequences, about 3,700 (7%) were called active. This is one part of a sample in which actives are shown more often than they occur.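 How the source made its calls: active means gene knockdowns whose robust z-score for IL-1 alpha signal is at least 2 or at most -2, so actives lie on both sides; inactive means the rest.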

Test: Components of the Cytosolic LPS Sensing Pathway: Gene Identification via Genome-wide siRNA Screen;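 further: robust z of the log signal after scaling to non-targeting control siRNA wells of the plate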
Conditions: RAW264.7 macrophages, IL-1a HTRF, actives lie on both sides, screened at 100 nM (by protocol), cells primed 5 h with Pam3CSK4 first
In short: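 Three distinct siRNAs per gene were tested singly at 100 nM in RAW264.7 macrophages. Following Pam3CSK4 priming and 24 hour LipidA transfection, IL-1a secretion was read by HTRF.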

Row | Sequence | z-score
1 | CUGUAAGGCGGAUAAGACCTT against Pantr1 | -1.42 (inactive)
2 | GCAGGUAAGUUAAAUGAUGTT against Ccdc148 | 0.961 (inactive)
3 | GCAAGAUGGUAUCAGCAGATT against Sde2 | -2.1 (active)
4 | GCCUUUGGAAGUUCAGAACTT against Rnf216 | -1.07 (inactive)
5 | GGUGAUGGCUGUUCCUUUCTT against Zdhhc2 | 0.533 (inactive)
6 | GGAAAAUUCAGGAAGUUUGTT against Magi3 | 0.489 (inactive)
7 | CGAUGAGCUAAGAGAGUCCTT against Cand2 | 3.09 (active)
8 | GCAGAGGGCAACUCGUAAGTT against Gm6034 | -0.843 (inactive)
9 | GCAAUGUGUAUCAGCCGACTT against Gprc5b | 3.38 (active)
10 | GCACGACACUCUGUGCAUCTT against Kyat3 | 0.6 (inactive)
11 | GGAUUUUGUUCUUCAUCCATT against Nedd4 | -0.142 (inactive)
12 | AGUGGGCUUCAAAUUUCCATT against Aym1 | -0.551 (inactive)
13 | GGACGAGAAUCAAGAGCAGTT against Cdkn1c | -0.0249 (inactive)
14 | GGAGGCAUGCCCUAUGAAUTT against Zfp11 | 1.4 (inactive)
15 | GGUCCUCCAGUUAAUGUCATT against Glra3 | -0.916 (inactive)
16 | GGAAGUGGAACACAUGAUCTT against Zfp346 | -0.449 (inactive)
17 | GCGAUCAAAAAAGUUGCCUTT against Arhgap44 | -0.387 (inactive)
18 | GGAUGCCUUCUAUACACUATT against Hras | -1.33 (inactive)
19 | GGAUUUGACCAGUAUAAGUTT against Ptgs2 | -1.05 (inactive)
20 | GGUUAACUCCUUUUCUAGATT against Ints13 | -0.52 (inactive)
21 | GGGACACCUUCCGUAACUATT against Gcdh | -0.832 (inactive)
22 | GCGAAUCUCCACAAGAUGGTT against 2300002M23Rik | -0.0187 (inactive)

Row | Sequence | z-score
23 | CCUUCUUGUGGGAGUGAAATT against Chodl | -0.0597 (inactive)
24 | GGGCCAACCCAGAAAAACATT against Plekha7 | -0.515 (inactive)
25 | AACUGUACAUUGAAGCAGATT against Cstf3 | 0.391 (inactive)
26 | GCUAACUUACCCAAAGAAATT against Tnfaip3 | 1.41 (inactive)
27 | GACACCACAGUCAAAUCUGTT against Agr2 | -2.26 (active)
28 | GCUACGCAUUGAGGAGCUATT against Pkn1 | 0.168 (inactive)
29 | GCCGGAUGAAGGACUUUACTT against Dcc | -1.98 (inactive)
30 | GGUCAAGAGGGAAAACUUUTT against Ctps | 0.0558 (inactive)
31 | GGAAAAGAAAAUCGAGACCTT against Ubap2l | 0.776 (inactive)
32 | GCUGGAUAUUUCUAAGUAUTT against A26c3 | 1.9 (inactive)
33 | GGACAGGAUGAGUUUGACATT against Rhou | -1.52 (inactive)
34 | GGUGUUGGCUCACAACCAATT against Fam234b | -1.67 (inactive)
35 | GCAGGUGCCUUCAAAAACCTT against Pm20d2 | -0.926 (inactive)
36 | GGAAAACCUAAUAAGGUUCTT against Iqce | 2.72 (active)
37 | GCUUACCAAAAGGAUAUCCTT against Zfand2b | -1.94 (inactive)
38 | GGAUCCGUGCUGAAGUUUUTT against Cep20 | -0.338 (inactive)
39 | GCCUGAAAGGCCUCACAAATT against Eloa | -0.72 (inactive)
40 | CGCGGCAUAAACAUGUAAATT against Gatc | -1.07 (inactive)
41 | GGAAGGACCAAAGCUUUCUTT against Olfr1123 | 0.982 (inactive)
42 | GGAUACUGCCAUUCAUAGGTT against Cstdc2 | -0.182 (inactive)
43 | GGAAGCUCUUAAAAGGUUGTT against Hdhd2 | 0.226 (inactive)
44 | GGUGAAGCUGAAGAAGUACTT against Chst12 | 0.975 (inactive)

Row | Sequence | z-score
45 | GGUUUAGCUGCUGACUUAATT against Strn3 | 1.03 (inactive)
46 | GGAGCUCUGUGAAUCUCUUTT against Ska1 | -0.796 (inactive)
47 | GGAAGACACUGGUUUCCAATT against 1700067P10Rik | 2.62 (active)
48 | GCCUUGUUACAAAUAGUCGTT against Tcf12 | 0.266 (inactive)
49 | CCACUAAAAUCUUACUGGATT against Scn7a | 0.671 (inactive)
50 | GCACCUGAGAAGCUCAUUGTT against Chil5 | -1.96 (inactive)
51 | GGUCUUGGUCCCUGAGAAATT against Ddit4l | 0.23 (inactive)
52 | GGAAGGAGGAAAAGUAGGUTT against Peli1 | -0.00852 (inactive)
53 | GGCUUUUAGUACUGAUAGUTT against Neu3 | 2.6 (active)
54 | GGUUAAGACCUUAAACAGATT against Prl4a1 | 0.0572 (inactive)
55 | GGACUGGUGGACAUAUGAATT against Os9 | 2.81 (active)
56 | GGUGAUCGUGGUGUGGAACTT against Extl2 | 0.941 (inactive)
57 | GCCGUUUACGUUUAUUGUUTT against Cux2 | -0.0356 (inactive)
58 | GGUAUCCUCUCUUGUCUUGTT against Clec9a | -0.0393 (inactive)
59 | GGCCAAGCUAUAAGAAAUGTT against Cntnap2 | 0.201 (inactive)
60 | GGUGCUCACGUUUUUCUUATT against B3galnt1 | 0.348 (inactive)
61 | GGGAUAAAUAUGAAGAAAGTT against Tacc2 | -1.46 (inactive)
62 | GGCCUCGUCAUUUUACAGGTT against Mcee | 0.098 (inactive)
63 | GCUCUGAUAUUCUCAUCAATT against Olfr39 | 1.25 (inactive)
64 | GCUCCGGAACAGAUAAAACTT against Kat14 | -0.485 (inactive)
65 | GGUAUCUGUGCAAGGGCAATT against Defb5 | 2.07 (active)
66 | GAACGUGCAGCUGACAGAGTT against Ppp1ca | -1.03 (inactive)

Row | Sequence | z-score
67 | GUUGGCAUAUUUUAUGGCATT against Olfr1033 | 1.28 (inactive)
68 | GCCUGUGGCUUAAACUUCATT against Vat1l | 0.11 (inactive)
69 | GGCAGAAUAUACUUGCCCUTT against Uevld | -0.156 (inactive)
70 | GGAACUACAACAGAAACGATT against Cep131 | -1.42 (inactive)
71 | GCUCAACAGCAGUGACGAUTT against Nras | -0.701 (inactive)
72 | GCUAGUCAGAAGAAGUACUTT against Actrt2 | -0.402 (inactive)
73 | GGUUUGCUGAGAAAUUAACTT against Btg3 | 0.958 (inactive)
74 | GCCCUAAUCUAUGGGACAUTT against Tmem179 | 3.06 (active)
75 | CCACUUCCGAUGAGCCAGATT against Mrps10 | -3.31 (active)
76 | CCCACCGAGACACCAUCUUTT against Syne4 | -1.78 (inactive)
77 | GCCAAUAGUAACCAGCCAGTT against Prkab1 | -2.07 (active)
78 | GCAGAUGACUAUCGGAAGUTT against Usp53 | 2.19 (active)
79 | GGAAGAAAUGUACAAACUGTT against Spg21 | 1.63 (inactive)
80 | CCUUUGAACCUCUAACUUUTT against Xpnpep1 | 3.62 (active)
81 | GGUGAUUUCUAUCGAUUUUTT against Dhrs9 | 0.144 (inactive)
82 | CCAGUAAACCUACAUGUUCTT against Htr3b | -0.024 (inactive)
83 | GGCUCUCAGUGCCAUCAUUTT against Stk40 | -0.858 (inactive)
84 | GGCAAGCACACAAUGAUGCTT against Plin5 | -0.0222 (inactive)
85 | GCACGUCAGAAUCUCCAGATT against Pln | -0.669 (inactive)
86 | GGUUUGUAUCUUAAAUGCCTT against Tdpoz4 | 2.88 (active)
87 | GCUCUUAUCAGCAUGUAUATT against Birc6 | 1.7 (inactive)
88 | CGUGCUGUAUGGCAAAGUUTT against Bst1 | 0.563 (inactive)

Row | Sequence | z-score
89 | GGAGAAAGGAUUGUGUUUGTT against Clec10a | 2.2 (active)
90 | GGUUUACCUCUAUGCUAUGTT against Upk3a | 1.39 (inactive)
91 | GCUGCCUCUCACCAAGUAUTT against Creb3l3 | -1.43 (inactive)
92 | GCACUUAGACUAUUCCAGGTT against Tph2 | -0.118 (inactive)
93 | GCUGCACAUUGUCCAUUAUTT against Car12 | 2.3 (active)
94 | GGAUUUUGUGAAUAAAUGCTT against Map2k1 | 1.31 (inactive)
95 | GGCAUCUCCUCGAAUUUAUTT against Theg | -0.737 (inactive)
96 | GAUCUGGUAUGUUUGUGACTT against Olfr1414 | -1.14 (inactive)
97 | CCCACUUGUGGCAGUGUACTT against Stub1 | 0.818 (inactive)
98 | GGUCUAUGUACUGUCCUGATT against Otop2 | 0.0413 (inactive)
99 | GCUGUGAUCUCAGUAUUCATT against Strbp | 0.443 (inactive)
100 | GCAAUGGUGGUUCUAAUAUTT against Cmya5 | -0.00244 (inactive)
101 | GGACAGGAAGAAAAGAAACTT against Vmn2r-ps11 | -1.19 (inactive)
102 | GGGCCUGGAUUACUUACACTT against Srpk1 | 4.83 (active)
103 | CGGUAAACAUCAGUAAUGATT against Drd5 | 0.0608 (inactive)
104 | GGGUCCAAUAAACAUGUCUTT against B3galt4 | 0.234 (inactive)
105 | GGUGAUGCGAUCUUCUUUATT against Anxa10 | 1.76 (inactive)
106 | GGCAAUACGUGAAGAAAAATT against Baz1a | -0.493 (inactive)
107 | CCUACGACCUGAAGAUAGCTT against Dscc1 | -0.124 (inactive)
108 | GGCGACAAGCAACUUAUAATT against Mgat4c | 3.25 (active)
